Laboratory results from PubChem BioAssay (NCI).
Compounds without any hit were thinned out: in the full panel of roughly 83,000, 20% have a hit.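 For each line, cells grew in 96-well plates with the test compound present at a single concentration for 48 hours.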 Active and inactive are the calls of the source.

Test system: NCI-H23 lung
Assay: NCI-60 one-dose screen, 48 h (100 = growth as untreated, 0 = no growth, -100 = all killed)
Details: 10 µM unless noted
Procedure: Growth inhibition of the NCI-H23 human Non-Small Cell Lung tumor cell line is measured as a screen for anti-cancer activity. Cells are grown in 96 well plates and exposed to the test compound for 48 hours. Compounds are tested at a single concentration, which is 10^-5 M for most compounds. The reported endpoint is percent growth (GI% or GIPRCNT), where numbers from 0 - 100% represent growth inhibition, and numbers from -100% - 0 represent cell death. For example, a value of 40 represents 60% growth inhibition. A value of 0 means no net growth occurred over the course of the experiment. A value of -40 indicates 40% of cells at the beginning of the experiment died by the end of the experiment. A value of -100 means all cells are dead at the end of the experiment.
NCI-60 Human Tumor Cell Lines Screen was performed using the standard one-dose NCI protocol, which is described in more detail at https://dtp.cancer.gov/discovery_development/nci-60/default.htm.
Compounds with GIPRCNT values below 10 were considered active. Activity score was based on GIPRCNT using the following formula: […]
Score is 0 for GIPRCNT values of 100 or above, 50 for GIPRCNT values of 0, and 100 for GIPRCNT values of -100.

Structure (SMILES)	growth
CCCCCCCCCCC1OC(C)CC(C)O1 (stereo not given)	100% (inactive)
COc1ccc(Cn2cc3c(c2-c2ccc(OC)cc2)CCc2cnoc2-3)cc1	6.98% (active)
CCC(C)(C)c1ccc(OCCCCCCN2CCN(c3ccc(C)c(Cl)c3)CC2)cc1	62.3% (inactive)
O=C1NCCN1/N=C/c1c(Cl)nc2n1CCS2	106% (inactive)
COc1cc2c(/C=C3\C(=O)Nc4ccc(Br)cc43)c(Cl)n(C)c2cc1C	20.6% (inactive)
Nc1nc(-c2cccc(Br)c2)cc(-c2cc3ccccc3oc2=O)n1	96.1% (inactive)
CC1(C)NCCC[C@]2(C)[C@H]3CC=C4[C@@H]5C[C@](C)(COC(=O)c6ccccc6C(=O)O)CC[C@]5(C)CC[C@@]4(C)[C@]3(C)CC[C@@H]12	66.9% (inactive)
CCCC[N+](C)(N)CCCC	112% (inactive)
O=C(Oc1ccccc1)c1ccccc1Cl	104% (inactive)
CCCCN(CCCC)CC(O)CN(CC)CC (stereo not given)	99.6% (inactive)
COc1cc(OC)cc(-c2ccc(-c3ccc(C(=N)N)cc3)s2)c1	-77.5% (active)
COc1ccc2c(N)ncc(C#Cc3cc(C(=O)Nc4ccc(CN5CCN(C)CC5)c(C(F)(F)F)c4)cnc3C)c2c1	-30.3% (active)
COC(=O)c1ccc2[nH]c(O)c(C(=Nc3ccc(N(C)C(=O)CN4CCN(C)CC4)cc3)c3ccc(CCO)cc3)c2c1	57.1% (inactive)
COC(=O)/C=C/c1cc(O)c2oc(-c3ccc(O)c(O)c3)c(C(=O)OC)c2c1	30.4% (inactive)
CC(O)C(N)=O (stereo not given)	95.6% (inactive)
COC(=O)[C@H](Cc1cn(C)cn1)NC(=O)[C@H](CC(=O)OCc1ccccc1)NC(=O)Nc1cc(C(F)(F)F)cc(C(F)(F)F)c1	-83.9% [100 µM] (active)
NC(N)=N/N=C/c1cccc(Br)c1	97.6% (inactive)
O=C(/C=C1\C(=O)N(Cc2ccccc2)c2ccccc21)c1ccc(OCCN2CCCCC2)cc1	58.9% (inactive)
CC(C)(CNC1CCCCC1)OC(=O)c1ccccc1	107% (inactive)
COc1cc(-c2nn(-c3ccc(NC(=O)Nc4ccc(Cl)c(Cl)c4)cc3)cc2-c2ccncc2)ccc1Cl	22.9% (inactive)

Structure (SMILES)	growth
CCC(C)C1NC(=O)C(CC(C)C)NC(=O)C(C)NC(=O)C(C(C)C)NC(=O)C(CCCCN)NC(=O)C(CC(C)C)NC(=O)C(C(C)C)NC(=O)[C@H](C)NC(=O)C(C(C)CC)NC(=O)C(CCCN=C(N)N)NC(=O)C(CCCCN)NC(=O)C(CCCN=C(N)N)NC(=O)C(CCCCN)NC(=O)C([C@H](C)CC)NC(=O)C(CCCCN)NC1=O (stereo not given in full)	8.22% (active)
O=C(/C=C/c1ccc(Cl)cc1)c1ccc(Cl)cc1	94.8% (inactive)
NNC(=O)CNc1ccc2ccccc2c1	101% (inactive)
CC([C@H]1CCC2C3CCC4C[C@@H](N)CC[C@]4(C)C3CC[C@@]21C)N(C)C (stereo not given in full)	77.1% (inactive)
N=c1c2c(=O)n3c(nc2nc2sc4ccc(Cl)cc4n12)-c1ccccc1Sc1ccccc1-3	8.13% (active)
CC[C@H](Nc1ncnc2nc[nH]c12)c1nc2cccc(NCc3ccc(C(=O)NO)nc3)c2c(=O)n1-c1ccccc1	41.1% (inactive)
Cc1cc2cn3c4ccc(O)cc4[nH]c(=O)c3c2cc1C	25.3% (inactive)
CC1(C)NC(=S)NC1=O	101% (inactive)
CCCCCCC(C(=O)OCC)(C(=O)OCC)C1CCCCCC1	107% (inactive)
Oc1ccccc1\C=N/N=C/C=C/c1ccccc1	92.7% (inactive)
C=CCC(CCC(CC=C)C(=O)OCC)C(=O)OCC (stereo not given)	108% (inactive)
CC(C)CSc1nc(-c2ccc(F)cc2)c(C#N)c(N2CCCCC2)n1	83.7% (inactive)
CCCCCCCCCCCCCCCCCC(=O)Nc1ccc(O)cc1	98.7% (inactive)
N#CCc1ncc(-c2ccc(C(F)(F)F)cc2)c(NC2CCCCCC2)n1	25.7% [100 µM] (inactive)
O=C1Nc2c(c(=O)n(-c3ccccc3)c3ccccc23)C(c2ccc(Cl)cc2)N1 (stereo not given)	90.4% (inactive)
C[C@]12CC[C@H]3[C@@H](CC[C@H]4C[C@@H](O)CC[C@@]43C)[C@@H]1CC(=O)C2	99.9% (inactive)
COC1=CC(c2ccc[nH]2)=N/C1=C\c1[nH]c(C)c(C(=O)CCCCC(=O)NC(C)(C)C)c1C	40.6% (inactive)
COc1cc(CNC(=O)CCCC/C=C/C(C)C)ccc1OCc1nnc(Nc2ccccc2F)o1	63.8% (inactive)
O=C(/C=C\c1ccc(NCc2ccc(C(=O)O)cc2)cc1)CCl	94.3% (inactive)
COC(=O)CC(=O)C(=O)OC	103% (inactive)
